# Results filed as inconclusive are left out. Where a call stands in place of a potency, no number is given. Values without a mark were called inactive. Calls of active or inactive are those of the source. Calls follow the shape of the dose curve; as a rule, active = well fitted curve in the direction sought with a large enough effect; inconclusive = small, poorly fitted or top-dose-only effect, or another doubt; inactive = no such curve, though single readings can be large; an effect the other way counts as inactive or inconclusive.
# Assays:
# [1] = Viability qHTS for spleen associated tyrosine kinase inhibitor (SYKi) drug resistant MV4-11 cells (AID 1963824); also: nearly all actives have a fitted effect of over 35% in size; also: potency is read from the fitted curve at half-maximal effect
# How it was run: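 SYK-inhibitor-resistant MV4-11 AML cells were seeded at 500 per well onto compound and cultured 72 hours (37 °C, 5% CO2). CellTiter-Glo was then added, and after 10 min at room temperature, luminescence gave viability.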
# [2] = Cellular viability qHTS for adrenocortical cancer (ACC) cell line SW-13 (AID 1963989); settings: SW-13 ACC cells viability, CellTiter-Glo, 48 h; activity (max response): active compounds read low;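 also: cells grown in serum-free medium with ITS supplement; nearly all actives have a fitted effect of over 65% in size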
# How it was run: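 48 h treatment, SW-13 in ITS/DMEM serum-free; doses up to 46 uM; readout CellTiter-Glo luminescence; curve fit four-parameter logistic.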
# [3] = Cellular viability qHTS for adrenocortical cancer (ACC) cell line NCI-H295R (AID 1963990); also: nearly all actives have a fitted effect of over 60% in size; also: potency is read from the fitted curve at half-maximal effect
# How it was run: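 Compound titrations (up to 46 uM final) are applied to NCI-H295R cultures for 48 h at 37C. Viable cell number is estimated by CellTiter-Glo signal, normalised to DMSO and doxorubicin controls.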
# [4] = Quantitative highthroughput screen to assess conditional lethalithy of P12 Ichikawa cells grown in Human Plasma-Like Medium with dialyzed fetal bovine serum (HPLM+ds) (AID 1963879); settings: Potency: viability; also: nearly all actives have a fitted effect of over 35% in size; also: potency is read from the fitted curve at half-maximal effect; as to Viability: series mostly up to about 46 µM
# How it was run: (§1)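 Each medium arm—HPLM with 10% dialyzed FBS, or RPMI1640 with 5 mM glucose and 10% untreated or dialyzed FBS—was screened against an 11-point, 3-fold compound titration for 48 h at 37 °C, with CellTiter-Glo luminescence as endpoint.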
# [5] = Quantitative highthroughput screen to assess conditional lethalithy of NOMO1 cells grown in Human Plasma-Like Medium with dialyzed fetal bovine serum (HPLM+ds) (AID 1963878); also: nearly all actives have a fitted effect of over 35% in size; also: potency is read from the fitted curve at half-maximal effect
# How it was run: as §1
# [6] = Quantitative highthroughput screen to assess conditional lethalithy of P12 Ichikawa cells grown in RPMI1640 with dialyzed fetal bovine serum (RPMI+ds) (AID 1963880); settings: Potency: P12-Ichikawa viability; also: nearly all actives have a fitted effect of over 35% in size; also: potency is read from the fitted curve at half-maximal effect
# How it was run: as §1
# [7] = Quantitative highthroughput screen to assess conditional lethalithy of SEM cells grown in RPMI1640 with dialyzed fetal bovine serum (RPMI+ds) (AID 1963884); also: nearly all actives have a fitted effect of over 35% in size; also: potency is read from the fitted curve at half-maximal effect; as to Viability: series mostly up to about 46 µM
# How it was run: as §1
# [8] = Quantitative highthroughput screen to assess conditional lethalithy of P12 Ichikawa cells grown in RPMI1640 with untreated serum (RPMI+s) (AID 1963881); settings: Potency: viability; also: nearly all actives have a fitted effect of over 35% in size; also: potency is read from the fitted curve at half-maximal effect; as to Viability: series mostly up to about 46 µM
# How it was run: as §1
# [9] = Quantitative highthroughput screen to assess conditional lethalithy of NOMO1 cells grown in RPMI1640 with dialyzed fetal bovine serum (RPMI+ds) (AID 1963877); also: nearly all actives have a fitted effect of over 30% in size; also: potency is read from the fitted curve at half-maximal effect; as to Viability: series mostly up to about 46 µM
# How it was run: as §1
# [10] = Quantitative highthroughput screen to assess conditional lethalithy of SEM cells grown in Human Plasma-Like Medium with dialyzed fetal bovine serum (HPLM+ds) (AID 1963882); also: nearly all actives have a fitted effect of over 35% in size; also: potency is read from the fitted curve at half-maximal effect; as to Viability: series mostly up to about 46 µM
# How it was run: as §1
# [11] = Quantitative highthroughput screen to assess conditional lethalithy of SEM cells grown in RPMI1640 with unreated serum (RPMI+s) (AID 1963883); also: nearly all actives have a fitted effect of over 35% in size
# How it was run: as §1
structure (smiles),measurement,setting,value
CC(=O)c1c(O)c(C)c(O)c(Cc2c(O)c3c(c(C(=O)/C=C/c4ccccc4)c2O)OC(C)(C)C=C3)c1O,Potency,[1],25900 nM (active)
same,activity (max response),[2],-2.92%
same,Potency,[3],inactive
CC[C@@H](CO)NC(=O)[C@@H]1C=C2c3cccc4c3c(cn4C)C[C@H]2N(C)C1,Potency,[1],9440 nM (active)
same,activity (max response),[2],-2.39%
same,Potency,[3],inactive
CC(C)(C)C(O)C(Oc1ccc(Cl)cc1)n1cncn1 (centres undefined),Potency,[1],21700 nM (active)
same,activity (max response),[2],-16.3%
COc1cc2c(cc1F)C(c1ccccc1Cl)=Nc1c(n[nH]c1C)N2,Potency,[1],1480 nM (active)
same,activity (max response),[2],-18.7%
same,Potency,[3],inactive
CN1[C@H]2CC(O)C[C@H]1[C@H]1O[C@H]12 (some centres undefined),Potency,[1],inactive
same,activity (max response),[2],10.2%
C=C1C[C@H]2[C@H]3CCC(=O)[C@@]3(C)CC[C@@H]2[C@@]2(C)C=CC(=O)C=C12,Potency,[4],inactive
C[C@]12COC(=O)C[C@@H]1CC[C@@H]1[C@H]2CC[C@@]2(C)[C@H]1CC[C@]2(C)O,Potency,[5],inactive
same,Potency,[4],inactive
same,Potency,[6],inactive
same,Potency,[7],inactive
CC(O)=C(C#N)C(=O)Nc1cc(Br)ccc1Br,Potency,[5],inactive
same,Potency,[8],inactive
C[C@](O)(CS(=O)(=O)c1ccc(F)cc1)C(=O)Nc1ccc(C#N)c(C(F)(F)F)c1,Potency,[9],inactive
same,Potency,[4],inactive
same,Potency,[8],inactive
NC1CC1c1ccccc1 (centres undefined),Potency,[9],inactive
same,Potency,[4],inactive
same,Potency,[6],inactive
same,Potency,[8],inactive
Cc1ccccc1-n1c(Cn2ncc3c(N)ncnc32)nc2cccc(C)c2c1=O,Potency,[9],833 nM (active)
same,Potency,[4],2960 nM (active)
same,Potency,[7],inactive
same,activity (max response),[2],2.46%
CC(C)N[C@@H]1CCn2c(=O)[nH]c3cccc(c32)[C@@H]1O,Potency,[9],inactive
same,Potency,[4],inactive
same,Potency,[6],inactive
same,Potency,[10],inactive
O=[N+]([O-])c1ncc[nH]1,Potency,[5],inactive
same,Potency,[6],inactive
same,Potency,[10],inactive
same,Potency,[11],inactive
Oc1ccc2c3c1O[C@H]1c4[nH]c5c(c4C[C@@]4(O)[C@@H](C2)N(CC2CC2)CC[C@]314)C[C@@]1(O)[C@H]2Cc3ccc(O)c4c3[C@@]1(CCN2CC1CC1)[C@H]5O4,Potency,[5],inactive
same,Potency,[6],inactive
same,Potency,[8],inactive
CC(=O)O[C@@]12CO[C@H]1C[C@H](O)[C@@]1(C)C(=O)[C@H](O)C3=C(C)[C@@H](O)C[C@@](O)([C@@H](OC(=O)c4ccccc4)[C@@H]21)C3(C)C,Potency,[4],10500 nM (active)
same,Potency,[6],11800 nM (active)
same,Potency,[8],9350 nM (active)
C[C@@]12OC(=O)[C@]1([C@@H](O)[C@@H]1C=CCCC1)NC(=O)[C@H]2CCCl,Potency,[9],209 nM (active)
same,Potency,[4],235 nM (active)
same,Potency,[6],187 nM (active)
same,Potency,[10],52.6 nM (active)
same,Potency,[7],46.9 nM (active)
COc1ccc2c(c1)[C@]13CCCCC1C(C2)N(C)CC3 (some centres undefined),Potency,[4],inactive
same,Potency,[8],inactive
C[C@]12CCC(=O)C=C1CC[C@@H]1[C@H]3CC[C@](C)(O)[C@@]3(C)CC[C@@H]12,Potency,[9],inactive
same,Potency,[5],inactive
same,Potency,[4],inactive
same,Potency,[6],inactive
same,Potency,[3],28200 nM (active)
C[C@@H]1CC[C@H]2[C@@H](C)C(=O)O[C@@H]3O[C@@]4(C)CC[C@H]1[C@]32OO4,Potency,[9],inactive
same,Potency,[5],inactive
same,Potency,[6],inactive
same,Potency,[10],inactive
C1=C2CCCN[C@H]2[C@@H]2C[C@H]1[C@@H]1CCCCN1C2,Potency,[5],inactive
same,Potency,[11],inactive
C[C@]12Cc3cn[nH]c3C[C@@H]1CC[C@@H]1[C@H]2CC[C@@]2(C)[C@H]1CC[C@]2(C)O,Potency,[9],inactive
same,Potency,[5],inactive
same,Potency,[4],inactive
same,Potency,[8],inactive
same,Potency,[10],inactive
same,Potency,[11],inactive
CC(=O)OCC1=C(C(=O)O)N2C(=O)[C@@H](N)[C@@H]2SC1,Potency,[4],1480 nM (active)
c1cc2c(cc1[C@H]1OC[C@H]3[C@H]1CO[C@H]3c1ccc3c(c1)OCO3)OCO2,Potency,[9],inactive
same,Potency,[4],inactive
same,Potency,[6],inactive
same,Potency,[8],inactive
Clc1ccccc1C(c1ccccc1)(c1ccccc1)n1cccn1,Potency,[9],inactive
same,Potency,[11],inactive
same,activity (max response),[2],-15.1%
C[C@]12CCC(=O)C(O)=C1CC[C@@H]1[C@H]3CCC(=O)[C@@]3(C)CC[C@@H]12,Potency,[5],inactive
same,Potency,[4],inactive
same,Potency,[6],inactive
same,Potency,[11],inactive
same,Potency,[7],inactive
CC=C(C)C(=O)O[C@H]1C(C)=C2[C@@H]3OC(=O)[C@@](C)(O)[C@@]3(O)[C@@H](OC(=O)CCC)C[C@](C)(OC(C)=O)[C@@H]2[C@@H]1OC(=O)CCCCCCC,Potency,[9],66.2 nM (active)
same,Potency,[5],66.2 nM (active)
same,Potency,[6],132 nM (active)
CC=C(C)C(=O)N[C@@H](c1ccccc1)[C@@H](O)C(=O)O[C@H]1C[C@@]2(O)[C@@H](OC(=O)c3ccccc3)[C@@H]3[C@]4(OC(C)=O)CO[C@@H]4C[C@H](O)[C@@]3(C)C(=O)[C@H](OC(C)=O)C(=C1C)C2(C)C,Potency,[5],inactive
Cc1c(N)nc([C@H](CC(N)=O)NC[C@@H](N)C(N)=O)nc1C(=O)N[C@H](C(=O)N[C@@H](C)[C@H](O)[C@@H](C)C(=O)N[C@@H](C(=O)NCCc1nc(-c2nc(C(=O)NCCC[S+](C)C)cs2)cs1)[C@@H](C)O)C(O[C@H]1O[C@H](CO)[C@H](O)[C@@H](O)[C@@H]1O[C@H]1O[C@H](CO)[C@@H](O)[C@H](OC(N)=O)[C@H]1O)c1cnc[nH]1 (some centres undefined),Potency,[9],2640 nM (active)
same,Potency,[7],4180 nM (active)
COC1=CC(C)=C[C@@H](C)[C@@H](O)[C@@H](C)CC(C)=CC=C[C@H](OC)[C@H]([C@@H](C)[C@@H](O)[C@H](C)[C@@]2(O)C[C@@H](O)[C@H](C)[C@@H](C(C)C)O2)OC1=O,Potency,[5],66.2 nM (active)
same,Potency,[6],66.2 nM (active)
C[C@@H]1[C@@H](C(=O)C[C@H]2O[C@@H]3O[C@]4(C)CC[C@@H]5[C@H](C)CC[C@@H]([C@H]2C)[C@@]35OO4)O[C@@H]2O[C@]3(C)CC[C@H]4[C@H](C)CC[C@@H]1[C@@]24OO3,Potency,[4],23500 nM (active)
same,Potency,[6],16600 nM (active)
same,Potency,[8],23500 nM (active)
same,Potency,[7],23500 nM (active)

# — PubChem BioAssay (NCATS)
